Source: PubChem BioAssay (National Center for Advancing Translational Sciences (NCATS))
DT40 TDP1 CPT – DT40-hTDP1 cell growth loss with CPT; Potency, µM (series often up to 46.2 µM), inactives show at the highest dose activity change, negative = growth inhibition, actives largely listed as inhibitors; chicken DT40 Tdp1-/-;hTDP1 cells + 20 nM CPT, ATP luminescence, 48 h; 12% of 420,000 active; note: nearly all actives have a fitted effect of over 55% in size
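Cell growth measured by CellTiter-Glo luminescence after a minimum 48 h, 37 C compound exposure with 20 nM CPT in Tdp1-knockout DT40 cells stably expressing hTDP1, seeded 400/well; qHTS titration format.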
Gal4-VP16 FLuc – inhibits Gal4-VP16 luciferase reporter, ROR gamma counter-screen; Drosophila S2 Gal4-VP16 UAS-luciferase, luminescence, 20 h; Potency, µM (doses to about 53.6 µM), for inactives: at the highest dose activity, negative = inhibition, most hits filed as inhibitors; 3.5% of 310,000 active;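 note: Gal4-VP16 expression switched on by copper sulfate through the metallothionein promoter; nearly all actives have a fitted effect of over 50% in size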
TDP1 inh – blocks human tyrosyl-DNA phosphodiesterase 1; Q9NUW8; recombinant TDP1, AlphaScreen DNA substrate cleavage; Potency, µM (titrated, usually from 130 µM), without a hit: top-dose activity change, negative = inhibition, most hits filed as inhibitors; 0.28% of 350,000 active; AID 485290; note: nearly all actives have a fitted effect of over 40% in size
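AlphaScreen read-out: signal falls as enzyme removes the 3' tyrosine-FITC from a 5'-biotinylated DNA oligo (15 nM, 5 min, RT). Enzyme was E. coli-made recombinant Tdp1 at 1 nM, exposed to compound for 15 min beforehand; beads 10 ug/ml, 10 min.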
TDP1 cell noCPT – qHTS for Inhibitors of human tyrosyl-DNA phosphodiesterase 1 (TDP1): qHTS in cells in absence of CPT | AID 686978, 2013 | 15% of 420,000 active | DT40 Tdp1-/- hTDP1 cells, no CPT, ATP luminescence, 48 h | Potency, µM (top dose mostly 46.2 µM), without a hit: top-dose activity change, negative = growth inhibition, usual class: inhibitors; note: nearly all actives have a fitted effect of over 55% in size
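Cells were dispensed at 400 per well, compounds added by pin tool, plates incubated ≥48 hr at 37 °C, then CellTiter-Glo added for 30 min at room temperature before luminescence reading. Line: DT40 Tdp1-/- complemented with hTDP1; camptothecin omitted.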
RORg inh – blocks mouse ROR gamma transcriptional activity. AID 2551. Drosophila S2 Gal4-RORgamma UAS-luciferase reporter, 20 h. 5.4% of 310,000 active. Potency, µM (titrated, usually from 53.6 µM), without a hit: at the highest dose activity change, negative = inhibition, most hits filed as inhibitors. P51450; note: nearly all actives have a fitted effect of over 60% in size
Target sequence (P51450 whole entry, looked up, the tested form may be a part): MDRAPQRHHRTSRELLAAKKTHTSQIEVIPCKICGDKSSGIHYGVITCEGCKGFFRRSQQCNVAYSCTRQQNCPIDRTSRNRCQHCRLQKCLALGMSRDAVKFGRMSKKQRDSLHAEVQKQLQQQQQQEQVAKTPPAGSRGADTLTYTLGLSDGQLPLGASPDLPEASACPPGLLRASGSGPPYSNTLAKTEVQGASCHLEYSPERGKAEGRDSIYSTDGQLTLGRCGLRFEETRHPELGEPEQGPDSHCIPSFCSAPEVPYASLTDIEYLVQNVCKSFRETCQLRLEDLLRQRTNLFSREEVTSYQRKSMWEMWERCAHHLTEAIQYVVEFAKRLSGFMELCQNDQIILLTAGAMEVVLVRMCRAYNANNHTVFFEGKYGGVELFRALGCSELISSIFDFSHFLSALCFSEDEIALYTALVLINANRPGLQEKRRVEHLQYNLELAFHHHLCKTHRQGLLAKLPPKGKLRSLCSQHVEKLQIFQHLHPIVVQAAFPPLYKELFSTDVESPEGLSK
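Compounds are pin-transferred onto Drosophila Schneider cells expressing a copper-inducible Gal4–ROR gamma transactivation domain fusion. After 1 hr, copper sulfate is added to 700 uM final; luciferase is read 20 hr later.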
An asterisk follows results filed as active; ? = inconclusive; nt = no result given; [ ] = remark or other dose. A selection: hits, their analogues and other compounds. The true share with any hit is near 19%. Calls come from the whole dose curve; as a rule, active = well fitted curve in the direction sought with a large enough effect; inconclusive = small, poorly fitted or top-dose-only effect, or another doubt; inactive = no such curve, though single readings can be large; an effect the other way counts as inactive or inconclusive. % is set by controls: 0 for no effect and ±100 for the full control effect; potency is the fitted concentration of half-maximal effect.

SMILES	DT40 TDP1 CPT	Gal4-VP16 FLuc	TDP1 inh	TDP1 cell noCPT	RORg inh
CCC[C@H]1COCCS(=O)(=O)N1Cc1cccc(F)c1	-6%	nt	nt	-23%	nt
Cc1cc(C(=O)N/N=C/c2ccc3c(c2)OCO3)c(C)n1-c1ccc(F)cc1	?	2%	6%	13µM*	12%
CCOc1ccc(CN(C)C(=O)NNC(=O)c2ccc(C)cc2)cc1OC	1%	3%	3%	-10%	3%
COc1cc(/C=N\NC(=O)CNC(=O)C(c2ccccc2)c2ccccc2)ccc1O	-2%	9%	1%	-14%	41%
COc1ccc(C(C(=O)NC2CCCC2)N(C(=O)c2ccoc2C)c2cc(C)cc(C)c2)cc1 (configuration not stated)	26µM*	-3%	-10%	29µM*	19%
CCn1ccnc1CC1COc2ccccc2O1 (configuration not stated)	2%	-7%	12%[56.1 µM]	-12%	-23%
CCN(CC(=O)Nc1c(F)cccc1F)C(=O)CCCNC(=O)c1ccc(Cl)cc1	0%	nt	1%	-11%	nt
CC(=O)Nc1cccc(NC(=O)c2cc(-c3cccnc3)nc3ccc(Br)cc23)c1	18µM*	?	0%	18µM*	?
NC(N)=N/N=C/c1ccc(OCc2ccccc2Cl)cc1	15µM*	?	7%	13µM*	?
CCOC(=O)Nc1ccc2c(c1)nc1n2CCN(CCOC)C1	-27%	3%	nt	-25%	40%
CCOC(=O)[C@H]1[C@H]2COc3ccc(Cl)cc3[C@@H]2N2C(=O)CN(Cc3ccccc3)C(=O)[C@@]12C	?	nt	1%	21µM*	nt
CCOC(=O)c1oc2ccccc2c1NC(=O)c1cccc(OC)c1	13µM*	-2%	nt	18µM*	22%
CO/N=C(/C(=O)N[C@@H]1C(=O)N2C(C(=O)O)=C(CSc3nnnn3C)CS[C@H]12)c1csc(N)n1	nt	7%	nt	nt	14%
CC1=NN(C(=O)c2ccoc2C)C(O)(C(F)(F)F)C1 (configuration not stated)	2.9µM*	10µM*	1%	2.3µM*	3.5µM*
CCc1[nH]c(=S)c(C#N)c2c1CCCC2	-2%	?	-3%	-8%	?
Cc1nc(Nc2nc3ccccc3o2)nc(C)c1C	-20%	?	9%	-69%	11µM*
COc1cccc(CNC(=O)C2CCC(=O)N(CC3CCCCC3)C2)c1OC (configuration not stated)	-9%	-2%	4%	-19%	-18%
CCOC(=O)CSC1=NC(=O)CS1	10µM*	?	-5%	?	?
FC(F)(F)c1ccccc1CNCc1ccc2c(c1)OCO2	-10%	-1%	nt	-13%	-2%
NC(=NCc1ccco1)NC(=O)c1ccccc1	-18%	-2%	4%	-25%	24%
Cc1cc(Cl)ccc1OCCCC(=O)NO	8.2µM*	-5%	5%	18µM*	-43%
Cc1ccc(S(=O)(=O)CNC(=S)c2cccc(Cl)c2)cc1	-9%	?	10%	?	22µM*
CCN1CCN(S(=O)(=O)c2ccc(Oc3ccccc3OC)cc2)CC1	-16%	-4%	3%	23µM*	?
Cc1ccc(SCCc2cc[n+](CC(=O)c3ccccc3)cc2)cc1	16µM*	10%	0%	16µM*	-32%
N#CC(c1cccc([N+](=O)[O-])c1)C(CC(=O)c1ccccc1)c1ccccc1 (configuration not stated)	18µM*	nt	nt	23µM*	nt
